Bioassay records deposited in PubChem by National Center for Advancing Translational Sciences (NCATS).
Lassa entry inh: Lassa virus entry inhibition; Lassa virus pseudotype entry inhibition, cell reporter; Potency, µM (highest dose often 37.9 µM), inactives show at the top dose activity change, negative = inhibition, usual class: inhibitors; 300,000 compounds, 1.2% hits; calls by dose curve; tested in HEK293 cells; also: potency is read from the fitted curve at half-maximal effect; nearly all actives have a fitted effect of over 50% in size
HCMV antiviral: human cytomegalovirus inhibition; 410,000 compounds, 4.5% hits; activity change, negative = inhibition, % at 57.5 µM; HFF cells, HCMV-luciferase reporter, 72 h; active compounds read low; in the data active = activity change below about -60%; inconclusive = no clear call, values can overlap the other calls; inactive = above about -39%
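Compounds were evaluated in HFFs infected with an HCMV luciferase reporter virus (MOI 1 PFU/cell). Luciferase in lysates collected 72 h post infection served as the replication measure.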
VACV mCherry inh: inhibitors of vaccinia virus infection (mCherry reporter signal) | Vaccinia virus mCherry reporter infection, fluorescence | 310,000 compounds, 0.63% hits | Potency, µM (series often up to 36.5 µM), for the others: top-dose activity change, negative = inhibition, usual class: inhibitors | AID 720579; calls by dose curve; tested in A549 cells; also: potency is read from the fitted curve at half-maximal effect; nearly all actives have a fitted effect of over 35% in size
Marburg entry inh: blocks Marburg virus binding to or entry into cells. Marburg virus pseudotyped entry inhibition, cell reporter. Potency, µM (highest dose often 37.8 µM), without a hit: top-dose activity change, negative = inhibition, most hits filed as inhibitors. 300,000 compounds, 1.8% hits; calls by dose curve; tested in HEK293 cells; also: potency is read from the fitted curve at half-maximal effect
VACV Venus inh: inhibitors of vaccinia virus (Venus reporter); Vaccinia virus Venus reporter expression, fluorescence; 330,000 compounds, 0.46% hits; Potency, µM (highest dose often 36.5 µM), inactives show top-dose activity change, negative = inhibition, actives largely listed as inhibitors; calls by dose curve; tested in A549 cells; also: potency is read from the fitted curve at half-maximal effect; nearly all actives have a fitted effect of over 30% in size
FMDV inh: blocks foot and mouth disease virus; 410,000 compounds, 1.2% hits; AID 1159524; FMDV antiviral cell-based qHTS; Potency, µM (highest dose often 57.9 µM), without a hit: at the top dose activity change, negative = inhibition, usual class: inhibitors; calls by dose curve; tested in HEK293T cells; also: read-out not given here; potency is read from the fitted curve at half-maximal effect; nearly all actives have a fitted effect of over 45% in size
Starred values were filed as active, the others as inactive; i = inactive; ? = inconclusive; · = no result given; ! = not confirmed by another sample; [ ] = another dose, or the depositor's remark. Sampled rows, rich in hits. Any-hit rate of the full collection: about 6.5%. % is scaled to controls: 0 for no effect and ±100 for the full control effect.

SMILES	Lassa entry inh	HCMV antiviral	VACV mCherry inh	Marburg entry inh	VACV Venus inh	FMDV inh
CCOc1cccc(/C=N/N2CCN(c3ccc(Cl)cc3)CC2)c1O	·	-94*	·	·	·	?
Cc1cccc(NC(=S)NCCc2ccccc2)n1	?	-72*	?	?	-14%	21%
CN(C)S(=O)(=O)c1cccc(CSCc2cccc(S(=O)(=O)N(C)C)c2)c1	?	-92*	-4%	?	-8%	?
Cc1c(C(=O)NC2CCCc3ccccc32)cccc1[N+](=O)[O-] (centres undefined)	·	-36	-5%	-17%[46.1 µM]	-19%	15%
CCN1CCN(C(=O)C2CCC(=O)N(Cc3cccc(C(F)(F)F)c3)C2)CC1 (centres undefined)	0%	?	0%	-1%	-2%	-16%
CN(c1cccc(NC(=O)c2ccc(N(C)S(=O)(=O)c3ccccc3)cc2)c1)S(C)(=O)=O	?	-72*	·	16µM*	·	14µM*
COc1ccc(-n2nnnc2C2CCN(S(=O)(=O)c3ccc(C(C)(C)C)cc3)CC2)cc1	-4%[46.1 µM]	28	-3%	-7%[46.1 µM]	-10%	-7%
COc1ccccc1CNC(=O)c1cc(-c2ccccc2)n(Cc2cc(C)no2)n1	·	0	-18%	·	-21%	31%
COc1ccc(C=Cc2ccc3ccccc3n2)c(OC)c1	·	-88*	?	·	-23%	?
CCn1c(SCC(=O)Nc2ccccc2OC)nc2ccccc2c1=O	4%	?	-19%	?	-17%	·
COc1ccc(CCCC(=O)NCc2ccccc2)cc1C	8.2µM*	-16	-23%	-26%	-27%	-23%
Cc1ccc(N=Nc2ccc(O)c3ncccc23)cc1C	·	-98*	·	·	·	41%
C(=N\Nc1nc2ccccc2s1)/c1ccccn1	0.89µM*	-97*	13µM*	?	?	3.5µM*
CN(C)c1ccc(/C=C2/CCc3ccccc32)cc1	·	·	7%	·	-22%	·
N#CC(C(=O)C1CCCCC1)c1nc2ccccc2[nH]1 (centres undefined)	-20%	-99*	-28%	1%	-28%	·
COc1cccc(N2CCN(c3ncnc4c3[nH]c3ccc(F)cc34)CC2C)c1 (centres undefined)	2.8µM*	-97*	·	?	7.1µM*	2µM*
NC(=O)c1ccc(-n2nnnc2SCC(=O)c2ccc(O)c(O)c2)cc1	14%	-100*	i	10%[46.1 µM]	-10%	-15%
Cc1nn(C)cc1/C=N/NC(=S)Nc1ccc(Cl)cc1Cl	-2%	-32	-4%	?	-13%	-10%
COc1ccccc1C(=O)Nc1c(C(=O)c2ccccc2)oc2ccccc12	-17%[46.1 µM]	-16	-7%	-17%[46.1 µM]	4%	-6%
O=c1[nH]c(CSc2nc3ccccc3[nH]2)nc2c1cnn2-c1ccccc1	?	-86*	?	?	-29%	22µM*
O=C(NCc1ccco1)C1=CN2CCN(Cc3ccccc3)C(=O)N=C2O1	·	0	·	·	·	·
COc1ccc2c(CNCCc3ccccc3)c(C(=O)O)n(Cc3cccc(F)c3)c2c1	?	36	-11%	·	-6%	3%
CN1/C(=C\C=N\NC(=O)c2ccc(O)cc2)C(C)(C)c2ccccc21	?	-90*	i	?	38%	28µM*
COc1ccc(/C=C/C(=O)N2CCc3c(cnc(C)c3CNC(=O)c3ccsc3)C2)cc1OC	·	·	-11%	·	-8%	-9%
CCOC(=O)CN(c1sc(C)c(C)c1C(=O)OCC)S(=O)(=O)c1ccc(C)cc1	·	-65*	-9%	·	-11%	13%
SMILES	Lassa entry inh	HCMV antiviral	VACV mCherry inh	Marburg entry inh	VACV Venus inh	FMDV inh
O=C(CSc1nnc(SCc2ccc(Cl)cc2)s1)N/N=C/c1ccccc1C(=O)O	·	-25	·	·	·	-3%
COc1ccc(CN(C(=O)/C=C/C(=O)c2ccc(OC)cc2O)C(C(=O)NC2CCCCC2)c2ccncc2)cc1 (centres undefined)	?	-84*	-14%	?	?	2%
CCc1nnc(NC(=O)CSc2nc3cccnc3n2C2CCCCC2)s1	5.6µM*	?	-20%	2.5µM*	-10%	?
CCOC(=O)c1cc(C)n(CC2CCC(C(=O)Nc3ccc(C(=O)OC)cc3)CC2)c1C (centres undefined)	0%[46.1 µM]	-39	-6%	·	-8%	?
O=C(Nc1ccc2ccccc2c1)C(=O)c1ccccc1F	·	-19	·	·	·	·
COc1cc(/C=C/C(=O)OCC(=O)N2CCC(C)CC2)ccc1O	12%	3	-4%	12%	-8%	-4%
CCC(=O)N(CCC(c1ccccc1)c1ccc2c(c1)OCO2)Cc1ccc(OC(C)C)cc1 (centres undefined)	?	-8	-20%	-10%[46.1 µM]	-23%	-10%
CN(C)c1ccc(C2C=C(c3ccc(Cl)cc3OC(F)F)Nc3ncnn32)cc1 (centres undefined)	14µM*	-22	·	?	?	-22%
CCS(=O)(=O)c1ccc(C(=O)Nc2cccc(Cl)c2)c(Cl)c1Cl	?	?	·	?	?	28µM*
CCCCCCCCCCCCCCCCCCN(CCCCCCCCCCCCCCCCCC)c1ccccc1	·	·	i	·	-20%	·
CCOC(=O)/C=c1\s/c(=C(/C#N)C(=O)OCC)n(-c2ccccc2)c1=O	·	·	·	-6%[46.1 µM]	·	·
Cc1ccc(CNC(=O)[C@H](C)[C@H]2C[C@]2(C)[C@H](NC(=O)OCc2ccccc2)c2ccccc2)o1	-20%	·	i	10µM*	?	-10%
COc1cccc(CSc2nc3ccncc3[nH]2)c1	?	36	i	?	-4%	-25%
Cc1c(C(=O)N2CCOc3ccc(Cl)cc3C2)sc2ncnc(NCCc3ccccn3)c12	·	·	i	·	-4%	-23%
O=C(O)/C=C/c1ccc([N+](=O)[O-])o1	12%[46.1 µM]	-36	i	?	4%	-23%
O=C(O)C1=CC[C@@H](c2ccc(Cl)cc2)N(S(=O)(=O)c2ccc(Cl)cc2)[C@H]1c1ccccc1	·	-7	i	·	-20%	-15%
O=C(Cn1ncn2cccc2c1=O)N1CCCCC1	5%	-18	·	19%	-12%	-11%
C[C@@H]1CN(Cc2ccc3c(c2)CN(Cc2cccc(O)c2)CCO3)C[C@H](C)O1	·	·	-3%	·	-2%	-26%
O=C(NCc1ccccc1)c1ccc(-c2ccccc2C(F)(F)F)o1	2.3µM*	34	i	?	-4%	52%
COc1ccc(-[n+]2c(C)cc(/C=C3\Sc4ccccc4N3C)cc2C)cc1	·	-99*	·	·	·	?
CN1C[C@@H]2[C@@H]3C(=O)N(C)C(=O)[C@@H]3[C@](C)(C1=O)N2C(=O)c1ccc(C(F)(F)F)cc1	·	-1	i	·	6%	-12%
Cc1cccc2c1N(C(=O)CN1C(=O)c3ccccc3C1=O)C(C)(C)c1ssc(=S)c1-2	0%	-25	-23%	?	-12%	?
COc1cc(C(=O)Nc2ccc3nc4n(c(=O)c3c2)CCCCC4)cc(OC)c1OC	-12%[46.1 µM]	9	-10%[7.34 µM]	-15%[46.1 µM]	-1%[7.34 µM]	10µM*!
Cc1cc2nccc(-c3ccco3)n2n1	-1%	-30	-9%	?	-5%	-4%
